From the supplement of paper PMC10077471
Over roughly 1,900 compounds, “excess over highest single agent (ExcessHSA) synergy score, 6x6 matrix” has its median near -83; the lowest 2% begin near -370. The sample as a whole holds a higher share of the lowest values than the screen did.

System: NCI-H446
Assay: excess over highest single agent (ExcessHSA) synergy score, 6x6 matrix; higher = less synergy (more negative = stronger synergy)
Settings: 72 h; CellTiter-Glo viability

SMILES | excess over highest single agent
O=C(C[C@@H]1C/C=C/CCC(=O)O[C@H](c2ccccc2)CNC1=O)NCc1ccc(Cl)cc1 + Cc1sc2c(c1C)C(c1ccc(Cl)cc1)=N[C@@H](CC(=O)OC(C)(C)C)c1nnc(C)n1-2 [NCGC00250412-19] | -98.1
O=c1[nH]c(=O)n([C@H]2C[C@H](O)[C@@H](CO)O2)cc1I + Cc1sc2c(c1C)C(c1ccc(Cl)cc1)=N[C@@H](CC(=O)OC(C)(C)C)c1nnc(C)n1-2 [NCGC00250412-19] | -172
COc1ccc(-c2nc(N3CCOCC3)c3sc(CN(C)c4ncc(C(=O)NO)cn4)cc3n2)cn1 + Cc1sc2c(c1C)C(c1ccc(Cl)cc1)=N[C@@H](CC(=O)OC(C)(C)C)c1nnc(C)n1-2 [NCGC00250412-19] | -105
O=C(NOC[C@H](O)CO)c1ccc(F)c(F)c1Nc1ccc(I)cc1F + Cc1sc2c(c1C)C(c1ccc(Cl)cc1)=N[C@@H](CC(=O)OC(C)(C)C)c1nnc(C)n1-2 [NCGC00250412-19] | -276
CN(C)CC(=O)N1CCC(c2ccc(NC(=O)c3ncc(C#N)[nH]3)c(C3=CCCCC3)c2)CC1 + Cc1sc2c(c1C)C(c1ccc(Cl)cc1)=N[C@@H](CC(=O)OC(C)(C)C)c1nnc(C)n1-2 [NCGC00250412-19] | 53.2
O=c1cc(N2CCOCC2)oc2c(-c3ccccc3)cccc12 + Cc1sc2c(c1C)C(c1ccc(Cl)cc1)=N[C@@H](CC(=O)OC(C)(C)C)c1nnc(C)n1-2 [NCGC00250412-19] | 83.7
O=c1cc(N2CCOCC2)oc2c(-c3cccc4c3sc3ccccc34)cccc12 + Cc1sc2c(c1C)C(c1ccc(Cl)cc1)=N[C@@H](CC(=O)OC(C)(C)C)c1nnc(C)n1-2 [NCGC00250412-19] | -318
CC(C)C(=O)Nc1ncc(-c2cc(C(F)F)nn2-c2c(Cl)cccc2Cl)s1 + Cc1sc2c(c1C)C(c1ccc(Cl)cc1)=N[C@@H](CC(=O)OC(C)(C)C)c1nnc(C)n1-2 [NCGC00250412-19] | -105
Oc1ccc(C2=Cc3ccc(O)cc3OC2)cc1 + Cc1sc2c(c1C)C(c1ccc(Cl)cc1)=N[C@@H](CC(=O)OC(C)(C)C)c1nnc(C)n1-2 [NCGC00250412-19] | -209
CCN1CCN(CC(=O)Nc2ccc(-c3cccc4c(=O)cc(N5CCOCC5)oc34)c3sc4ccccc4c23)CC1 + Cc1sc2c(c1C)C(c1ccc(Cl)cc1)=N[C@@H](CC(=O)OC(C)(C)C)c1nnc(C)n1-2 [NCGC00250412-19] | -383
CN(C)c1ccc2cc(C(=O)N[C@@H](CCCN=C(N)CCl)C(=O)NCc3ccccc3)ccc2c1 + Cc1sc2c(c1C)C(c1ccc(Cl)cc1)=N[C@@H](CC(=O)OC(C)(C)C)c1nnc(C)n1-2 [NCGC00250412-19] | -202
CC(O)(C#Cc1ccc2c(c1)N(c1nc(N)ncc1Cl)CC2)c1nccs1 (centres undefined) + Cc1sc2c(c1C)C(c1ccc(Cl)cc1)=N[C@@H](CC(=O)OC(C)(C)C)c1nnc(C)n1-2 [NCGC00250412-19] | 54
O=C1NC(=O)/C(=C/c2ccc3nccc(-c4ccncc4)c3c2)S1 + Cc1sc2c(c1C)C(c1ccc(Cl)cc1)=N[C@@H](CC(=O)OC(C)(C)C)c1nnc(C)n1-2 [NCGC00250412-19] | -177
Cc1ccc(S(=O)(=O)Nc2cc(Cl)ccc2C(=O)Nc2nc(-c3ccccc3)cs2)cc1 + Cc1sc2c(c1C)C(c1ccc(Cl)cc1)=N[C@@H](CC(=O)OC(C)(C)C)c1nnc(C)n1-2 [NCGC00250412-19] | 214
CN(C)C[C@@H]1CCn2cc(c3ccccc32)C2=C(C(=O)NC2=O)c2cn(c3ccccc23)CCO1 + Cc1sc2c(c1C)C(c1ccc(Cl)cc1)=N[C@@H](CC(=O)OC(C)(C)C)c1nnc(C)n1-2 [NCGC00250412-19] | -125
CCCS(=O)(=O)Nc1ccc(F)c(C(=O)c2c[nH]c3ncc(-c4ccc(Cl)cc4)cc23)c1F + Cc1sc2c(c1C)C(c1ccc(Cl)cc1)=N[C@@H](CC(=O)OC(C)(C)C)c1nnc(C)n1-2 [NCGC00250412-19] | -108
CC1CCN(c2cc(N3CCN(C)CC3)ccc2NC(=O)c2cc(C#N)c[nH]2)CC1 + Cc1sc2c(c1C)C(c1ccc(Cl)cc1)=N[C@@H](CC(=O)OC(C)(C)C)c1nnc(C)n1-2 [NCGC00250412-19] | 106
CC(NCc1ccc2c(c1)nc(NC(=O)c1ccc(-c3cn[nH]c3)s1)n2CC(C)(C)O)C(C)(C)C (centres undefined) + Cc1sc2c(c1C)C(c1ccc(Cl)cc1)=N[C@@H](CC(=O)OC(C)(C)C)c1nnc(C)n1-2 [NCGC00250412-19] | -312
Cc1cn([C@@H]2C[C@@H](O)[C@H](CO)O2)c(=O)[nH]c1=O + Cc1sc2c(c1C)C(c1ccc(Cl)cc1)=N[C@@H](CC(=O)OC(C)(C)C)c1nnc(C)n1-2 [NCGC00250412-19] | 21.8
C[C@H](NCc1ccc2c(c1)nc(NC(=O)c1ccc(-c3cn[nH]c3)s1)n2CCc1ccccc1)C(C)(C)C + Cc1sc2c(c1C)C(c1ccc(Cl)cc1)=N[C@@H](CC(=O)OC(C)(C)C)c1nnc(C)n1-2 [NCGC00250412-19] | -305

SMILES | excess over highest single agent
CCOC(=O)/C=C/[C@H](C[C@@H]1CCNC1=O)NC(=O)[C@@H](CC(=O)[C@@H](NC(=O)c1cc(C)on1)C(C)C)Cc1ccc(F)cc1 + Cc1sc2c(c1C)C(c1ccc(Cl)cc1)=N[C@@H](CC(=O)OC(C)(C)C)c1nnc(C)n1-2 [NCGC00250412-19] | -127
CCNC(=O)c1cc2c(-c3cc(OCCN4CCCC4)c(Cl)cc3Cl)nc(N)nc2s1 + Cc1sc2c(c1C)C(c1ccc(Cl)cc1)=N[C@@H](CC(=O)OC(C)(C)C)c1nnc(C)n1-2 [NCGC00250412-19] | -89.1
c1ccc2c(Cc3c[nH]c4ccccc34)c[nH]c2c1 + Cc1sc2c(c1C)C(c1ccc(Cl)cc1)=N[C@@H](CC(=O)OC(C)(C)C)c1nnc(C)n1-2 [NCGC00250412-19] | -83.3
CC(C)(O)Cn1c(NC(=O)c2ccc(-c3cn[nH]c3)s2)nc2cc(CN3CCOCC3)ccc21 + Cc1sc2c(c1C)C(c1ccc(Cl)cc1)=N[C@@H](CC(=O)OC(C)(C)C)c1nnc(C)n1-2 [NCGC00250412-19] | -423
COc1ccc(Nc2nccc(NCCO)n2)cc1 + Cc1sc2c(c1C)C(c1ccc(Cl)cc1)=N[C@@H](CC(=O)OC(C)(C)C)c1nnc(C)n1-2 [NCGC00250412-19] | 81.9
O=C(C=Cc1ccc(C=CC(=O)Nc2ccc(C3=NCCN3)cc2)cc1)Nc1ccc(C2=NCCN2)cc1 + Cc1sc2c(c1C)C(c1ccc(Cl)cc1)=N[C@@H](CC(=O)OC(C)(C)C)c1nnc(C)n1-2 [NCGC00250412-19] | -46.7
CCCS(=O)(=O)Nc1ccc(F)c(C(=O)c2c[nH]c3ncc(Cl)cc23)c1F + Cc1sc2c(c1C)C(c1ccc(Cl)cc1)=N[C@@H](CC(=O)OC(C)(C)C)c1nnc(C)n1-2 [NCGC00250412-19] | -97.1
NS(=O)(=O)c1ccc(Nc2nc(OCC3CCCCC3)c3[nH]cnc3n2)cc1 + Cc1sc2c(c1C)C(c1ccc(Cl)cc1)=N[C@@H](CC(=O)OC(C)(C)C)c1nnc(C)n1-2 [NCGC00250412-19] | -148
CCCCOc1c(C(=O)c2c(F)cc(C)cc2F)c[nH]c2nncc1-2 + Cc1sc2c(c1C)C(c1ccc(Cl)cc1)=N[C@@H](CC(=O)OC(C)(C)C)c1nnc(C)n1-2 [NCGC00250412-19] | -375
O=c1[nH]c(=O)n([C@H]2C[C@H](O)[C@@H](CO)O2)cc1F + Cc1sc2c(c1C)C(c1ccc(Cl)cc1)=N[C@@H](CC(=O)OC(C)(C)C)c1nnc(C)n1-2 [NCGC00250412-19] | -390
Cn1c(=O)c(F)c(Nc2ccc(I)cc2F)c2c(=O)n(C[C@@H](O)CO)cnc21 + Cc1sc2c(c1C)C(c1ccc(Cl)cc1)=N[C@@H](CC(=O)OC(C)(C)C)c1nnc(C)n1-2 [NCGC00250412-19] | -396
CCN(CC)CCn1c(=O)c(Cc2ccc(OC)cc2)nc2ccccc21 + Cc1sc2c(c1C)C(c1ccc(Cl)cc1)=N[C@@H](CC(=O)OC(C)(C)C)c1nnc(C)n1-2 [NCGC00250412-19] | -47.3
CNc1nc(Nc2ccc(C(=O)N3CCOCC3)cc2OC)ncc1Cl + Cc1sc2c(c1C)C(c1ccc(Cl)cc1)=N[C@@H](CC(=O)OC(C)(C)C)c1nnc(C)n1-2 [NCGC00250412-19] | 436
CCCNC(=O)[C@H]1O[C@@H]1C(=O)N[C@H](C(=O)N1CCC[C@H]1C(=O)OC)[C@@H](C)CC + Cc1sc2c(c1C)C(c1ccc(Cl)cc1)=N[C@@H](CC(=O)OC(C)(C)C)c1nnc(C)n1-2 [NCGC00250412-19] | -117
COc1cc(NCc2ccc3nc(N)nc(N)c3c2C)cc(OC)c1OC + Cc1sc2c(c1C)C(c1ccc(Cl)cc1)=N[C@@H](CC(=O)OC(C)(C)C)c1nnc(C)n1-2 [NCGC00250412-19] | -213
CN(C)c1ccc(C2Nc3ccc4ccccc4c3C3=C2C(=O)CC(C)(C)C3)cc1Br (centres undefined) + Cc1sc2c(c1C)C(c1ccc(Cl)cc1)=N[C@@H](CC(=O)OC(C)(C)C)c1nnc(C)n1-2 [NCGC00250412-19] | -30.1
C=C1C(=O)[C@]23[C@H](O)[C@H]1CC[C@H]2[C@@]12CO[C@]3(O)[C@@H](O)[C@@H]1C(C)(C)CC[C@@H]2O + Cc1sc2c(c1C)C(c1ccc(Cl)cc1)=N[C@@H](CC(=O)OC(C)(C)C)c1nnc(C)n1-2 [NCGC00250412-19] | -378
Cn1c(=O)c2c(ncn2CC(O)CO)n(C)c1=O (centres undefined) + Cc1sc2c(c1C)C(c1ccc(Cl)cc1)=N[C@@H](CC(=O)OC(C)(C)C)c1nnc(C)n1-2 [NCGC00250412-19] | -73.2
O=C1[C@H](Cc2ccc(O)cc2)N2C(=O)CCN(C(=O)NCc3ccccc3)[C@H]2CN1Cc1cccc2ccccc12 + Cc1sc2c(c1C)C(c1ccc(Cl)cc1)=N[C@@H](CC(=O)OC(C)(C)C)c1nnc(C)n1-2 [NCGC00250412-19] | -294
